According to PubChem BioAssay AID1159580 (chemical genetic matrix, 2015):
About 2,000 (36%) of roughly 5,500 compounds were called active. Inconclusive results (about 18%) are left out. Rule as the data show it: active = normalized growth mostly below about 0.91 (no sharp cut-off); inconclusive = no clear call, values can overlap the other calls; inactive = mostly above about 0.92. This is one part of the list.

Assay: chemical genetic growth profiling, strain panel (AID 1159580);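 also: tested at 20 µM; growth read once vehicle control cultures reached saturation at 30 °C; 1 = growth at the plate median or of vehicle wells; lower values mean less growth of the strain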
Settings: S. cerevisiae deletion strains, growth OD

Measured: normalized growth

O=C(Oc1cccc2cccnc12)c1ccccc1
inactive: locus YAL021C, strain ccr4, active compounds read low 0.962 | locus YAL026C, strain drs2, active compounds read low 0.921 | locus YBL061C, strain skt5, active compounds read low 0.951 | locus YBR009C, strain hhf1, active compounds read low 0.956 | locus YBR023C, strain chs3, active compounds read low 0.956 | locus YBR171W, strain sec66, active compounds read low 0.917 | locus YBR231C, strain swc5, active compounds read low 0.995 | locus YBR279W, strain paf1, active compounds read low 0.957 | locus YCL011C, strain gbp2, active compounds read low 0.959 | locus YCL016C, strain dcc1, active compounds read low 0.952 | locus YCL061C, strain MRC1, active compounds read low 0.967 | locus YCL069W, strain vba3, active compounds read low 0.948 | locus YCR088W, strain abp1, active compounds read low 0.936 | locus YDL005C, strain med2, active compounds read low 0.962 | locus YDL040C, strain nat1, active compounds read low 0.951 | locus YDR001C, strain nth1, active compounds read low 0.936 | locus YDR069C, strain doa4, active compounds read low 0.953 | locus YDR159W, strain sac3, active compounds read low 0.971 | locus YDR195W, strain ref2 1.12 | locus YDR297W, strain sur2, active compounds read low 0.937 | locus YDR334W, strain swr1, active compounds read low 0.921 | locus YDR335W, strain msn5, active compounds read low 0.938 | locus YEL003W, strain gim4, active compounds read low 0.94 | locus YEL037C, strain rad23, active compounds read low 0.961 | locus YEL061C, strain CIN8 (second series), active compounds read low 0.943 | locus YER015W, strain faa2, active compounds read low 0.965 | locus YER016W, strain bim1, active compounds read low 0.96 | locus YER111C, strain swi4, active compounds read low 0.955 | locus YER155C, strain BEM2 (second series), active compounds read low 0.89 | locus YFR010W, strain ubp6, active compounds read low 0.951 | locus YGL167C, strain pmr1, active compounds read low 0.927 | locus YGL173C, strain kem1, active compounds read low 0.908 | locus YGL227W, strain vid30, active compounds read low 0.939 | locus YGL240W, strain doc1, active compounds read low 0.93 | locus YGL253W, strain hxk2, active compounds read low 0.969 | locus YHR027C, strain rpn1, active compounds read low 0.929 | locus YHR030C, strain SLT2, active compounds read low 0.955 | locus YHR079C, strain IRE1, active compounds read low 0.955 | locus YHR142W, strain chs7, active compounds read low 0.897 | locus YJL092W, strain hpr5, active compounds read low 0.972 | locus YJL095W, strain BCK1 (second series), active compounds read low 0.955 | locus YJL095W, strain BCK1, active compounds read low 0.916 | locus YJL115W, strain asf1, active compounds read low 0.951 | locus YJL129C, strain trk1, active compounds read low 0.97 | locus YJL154C, strain vps35, active compounds read low 0.939 | locus YJL164C, strain tpk1, active compounds read low 0.957 | locus YJL166W, strain qcr8, active compounds read low 0.955 | locus YJL187C, strain SWE1, active compounds read low 0.951 | locus YJR066W, strain TOR1, active compounds read low 0.92 | locus YKL160W, strain elf1, active compounds read low 0.935 | locus YKR026C, strain gcn3, active compounds read low 0.951 | locus YKR091W, strain srl3, active compounds read low 0.951 | locus YLL001W, strain dnm1, active compounds read low 0.979 | locus YLL041C, strain sdh2, active compounds read low 0.967 | locus YLR027C, strain aat2, active compounds read low 0.95 | locus YLR113W, strain HOG1, active compounds read low 0.915 | locus YLR221C, strain rsa3, active compounds read low 0.958 | locus YLR258W, strain gsy2, active compounds read low 0.955 | locus YLR342W, strain FKS1, active compounds read low 0.962 | locus YLR357W, strain rsc2, active compounds read low 0.992 | locus YLR370C, strain arc18, active compounds read low 0.918 | locus YLR384C, strain iki3, active compounds read low 0.952 | locus YML120C, strain ndi1, active compounds read low 0.934 | locus YMR125W, strain sto1, active compounds read low 0.961 | locus YMR129W, active compounds read low 0.954 | locus YMR205C, strain PFK2, active compounds read low 0.973 | locus YMR231W, strain pep5, active compounds read low 0.969 | locus YNL183C, strain NPR1, active compounds read low 0.908 | locus YNL209W, strain ssb2, active compounds read low 0.946 | locus YNL248C, strain rpa49, active compounds read low 0.944 | locus YNL322C, strain KRE1 (second series), active compounds read low 0.963 | locus YNR049C, strain mso1, active compounds read low 0.944 | locus YOR001W, strain rrp6, active compounds read low 0.95 | locus YOR080W, strain dia2, active compounds read low 0.973 | locus YOR083W, strain WHI5, active compounds read low 0.945 | locus YOR106W, strain vam3, active compounds read low 0.905 | locus YOR231W, strain MKK1, active compounds read low 0.946 | locus YOR265W, strain rbl2, active compounds read low 0.955 | locus YOR290C, strain snf2, active compounds read low 0.945 | locus YPL051W, strain arl3, active compounds read low 0.932 | locus YPL240C, strain hsp82, active compounds read low 0.965 | locus YPL256C, strain CLN2, active compounds read low 0.961
active: locus YAL030W, strain snc1, active compounds read low 0.928 | locus YDR137W, strain rgp1, active compounds read low 0.688 | locus YDR392W, strain spt3, active compounds read low 0.601 | locus YHR013C, strain ard1, active compounds read low 0.623 | locus YLL026W, active compounds read low 0.925 | locus YLR262C, strain YPT6 (second series), active compounds read low 0.776 | locus YLR320W, strain mms22, active compounds read low 0.875 | locus YMR058W, strain fet3, active compounds read low 0.897 | locus YNL071W, strain lat1, active compounds read low 0.875 | locus YOR070C, strain gyp1, active compounds read low 0.0944 | locus YOR270C, strain vph1, active compounds read low 0.414 | locus YPL078C, strain atp4, active compounds read low 0.878 | locus YPL106C, strain sse1, active compounds read low 0.732
